An excerpt weighted towards active compounds, which were near 1.6% of everything screened.
KCNQ2 block: KCNQ2 (rat) channel inhibition; CHO-K1 KCNQ2, FluxOR thallium flux, 20 min; stronger effect = lower value; B-score at 10 µM; 310,000 compounds, 1.1% hits;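 active = fluorescence ratio B-score at most minus 3 library SDs, with starting brightness B-score within 2 library SDs, cut at about -5.5 in these data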
Target sequence (O88943 whole entry, looked up): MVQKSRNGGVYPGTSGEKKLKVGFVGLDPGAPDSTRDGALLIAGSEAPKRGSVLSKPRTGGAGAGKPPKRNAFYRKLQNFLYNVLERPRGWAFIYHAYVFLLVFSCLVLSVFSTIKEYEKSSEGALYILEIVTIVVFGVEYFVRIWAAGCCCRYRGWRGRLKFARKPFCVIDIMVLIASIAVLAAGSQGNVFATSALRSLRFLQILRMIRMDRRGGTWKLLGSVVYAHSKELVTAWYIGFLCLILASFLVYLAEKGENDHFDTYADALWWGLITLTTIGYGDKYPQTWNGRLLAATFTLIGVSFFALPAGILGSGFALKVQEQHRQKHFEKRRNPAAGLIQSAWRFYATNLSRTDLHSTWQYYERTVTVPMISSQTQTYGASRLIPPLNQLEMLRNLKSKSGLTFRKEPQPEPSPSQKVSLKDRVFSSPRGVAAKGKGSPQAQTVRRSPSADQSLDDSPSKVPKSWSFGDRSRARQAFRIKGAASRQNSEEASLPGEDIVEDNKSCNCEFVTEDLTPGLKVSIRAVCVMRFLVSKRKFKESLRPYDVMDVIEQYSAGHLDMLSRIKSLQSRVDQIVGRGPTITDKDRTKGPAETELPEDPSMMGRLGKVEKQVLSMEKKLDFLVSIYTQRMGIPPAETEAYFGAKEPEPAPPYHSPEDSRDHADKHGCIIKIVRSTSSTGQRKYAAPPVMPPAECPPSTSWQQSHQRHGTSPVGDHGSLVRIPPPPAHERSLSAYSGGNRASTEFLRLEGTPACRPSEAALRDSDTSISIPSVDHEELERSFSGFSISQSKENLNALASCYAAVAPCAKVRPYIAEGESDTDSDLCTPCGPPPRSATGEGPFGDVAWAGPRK
KCNQ2 enhance: enhances the rat KCNQ2 potassium channel; 310,000 compounds, 0.54% hits; CHO-K1 KCNQ2, FluxOR thallium flux fluorescence; stronger effect = higher value; AID 2239; B-score at 10 µM; O88943;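 active = fluorescence ratio B-score at least 3 SD of library B-scores, with initial fluorescence B-score within 3 of them, cut at about 5.3 in these data; same plate scores as AID 2156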;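 note: B-score of peak minus minimum over baseline fluorescence ratio after K+ and Tl+ stimulus; positive B-score means potentiation of KCNQ2 with more thallium influx and brighter signal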
KCNQ2 block conf: confirmation of rat KCNQ2 potassium channel inhibitors; shares compounds with KCNQ2 block; KCNQ2-expressing cells, thallium flux, inhibition; stronger effect = lower value; activity change, negative = inhibition, % at 10 µM; 1,000 compounds, 57% hits; AID 493025;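 note: 0% = vehicle wells and values are ratio percent relative to vehicle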
KCNQ1 spec: KCNQ2 inhibitor that also affects human KCNQ1 channel; shares compounds with KCNQ2 block; KCNQ1-expressing cells, FluxOR thallium flux fluorescence; stronger effect = lower value; activity change, negative = inhibition, % at 10 µM; 1,000 compounds, 15% hits;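 active = activity change at least 3 SD of negative controls below their mean in both duplicate wells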;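 note: CHO cells stably transfected with KCNQ1 and depolarized by potassium stimulus; peak minus minimum fluorescence over baseline after thallium addition; 0% = vehicle negative control and -100% = blank without thallium stimulus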
CHO Tl ctr: activity in parental CHO cells lacking KCNQ2 | shares compounds with KCNQ2 block | thallium flux counter-screen; stronger effect = lower value | activity change, % at 10 µM | 1,000 compounds, 14% hits | AID 493029;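 note: 0% = vehicle negative controls with stimulus buffer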
KCNQ2 inh confirm: blocks rat KCNQ2 current in automated patch clamp. shares compounds with KCNQ2 block. KCNQ2-expressing cells. calls only at 10 µM. 550 compounds, 49% hits. AID 588531
Kir21 confirm: confirmation of mouse Kir2.1 potassium channel inhibitors | Kir2.1-expressing cells, FluxOR thallium flux fluorescence; stronger effect = lower value | Tl flux remaining, % of negative control (stronger effect = lower value), % at 10 µM | 2,300 compounds, 41% hits | shares compounds with KCNQ2 enhance;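 active = Primary-screen hit whose thallium flux fell at least 3 control SD below untreated wells in both duplicates, with normal baseline fluorescence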;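 note: 0% = blank wells without stimulus and 100% = stimulated no-compound controls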
HEK293 Tl flux: counter-screen for Kir2.1 inhibitors: effect in parental HEK293 cells; shares compounds with KCNQ2 enhance; FluxOR thallium flux fluorescence; 0% = unstimulated blank wells; FluxOR signal as % of negative control (100 = no effect), % at 10 µM; 2,300 compounds, 19% hits; AID 2105;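 active = dye signal at least 3 control SD above or below untreated wells in both duplicates, raw fluorescence within 3, either direction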;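 note: percent is based on the flux ratio of peak minus minimum fluorescence over baseline F0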
CHO-K1 ctr: alters thallium flux in parental CHO-K1 cells, KCNQ2 counter-screen; shares compounds with KCNQ2 enhance; FluxOR thallium flux fluorescence; zero = vehicle mean+3SD, 100% = vehicle-minus-blank window; activity increase over 3SD of controls, % at 10 µM; 1,200 compounds, 43% hits;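 active = signal rise of at least 3 SD above the untreated control mean, in both duplicate wells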;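 note: counter screen of KCNQ2 potentiator hits so any rise reflects channel-independent effects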
KCNQ1 sel pot: tests whether KCNQ2 potentiators also act on human KCNQ1; CHO KCNQ1 stable, FluxOR thallium flux fluorescence; beyond 3SD, as % of vehicle-control signal; shares compounds with KCNQ2 enhance; 1,200 compounds, 28% hits; activation over 3SD threshold, % at 10 µM;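 active = fluorescence ratio rise of at least 3 SD of vehicle wells above their mean, in both replicate wells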;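 note: 0% = vehicle mean plus 3 SD and 100% = vehicle minus unstimulated blank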
KCNQ2 pot conf: confirmation of rat KCNQ2 potassium channel potentiators | shares compounds with KCNQ2 enhance | CHO-KCNQ2 cells, FluxOR thallium flux fluorescence | potentiation, less the hit threshold, % at 10 µM | 1,200 compounds, 68% hits;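 active = fluorescence ratio rising 3 SD or more over the vehicle control mean in both replicates, plus primary screen hit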;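 note: peak minus minimum thallium fluorescence divided by baseline after K/Tl stimulus; 0% = vehicle mean plus 3 SD and 100% = vehicle minus unstimulated blank difference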
Kir2-1 sel: tests whether KCNQ2 potentiators also affect mouse Kir2.1; activity over 3SD threshold, % at 10 µM; 1,200 compounds, 2% hits; shares compounds with KCNQ2 enhance; HEK293 Kir2.1, FluxOR thallium flux fluorescence; AID 2345;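 active = fluorescence ratio rise of at least 3 SD above the vehicle-control mean, seen in both replicates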;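 note: 0% = vehicle mean plus 3 SD and 100% = vehicle minus no-stimulus blank window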
KCNQ2 W236L MoA: KCNQ2 potentiators acting on retigabine-insensitive rat KCNQ2 W236L mutant. shares compounds with KCNQ2 enhance. CHO KCNQ2-W236L, automated patch clamp current. current increase over 3SD of negative controls (%), stronger effect = higher value, % at 25 µM. 940 compounds, 10% hits. AID 2558;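 active = current increase at least 3 SD of the untreated controls above them in both duplicate recordings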
* = called active by the depositor; i = inactive; / = no result shown; + = active, no number. Unless noted, the rule behind the calls is not given here.

SMILES | KCNQ2 block | KCNQ2 enhance | KCNQ2 block conf | KCNQ1 spec | CHO Tl ctr | others
Cn1c(O)c(C=NCCCCCCCCCCC(=O)O)c(=O)n(C)c1=O | i | 0.75 | / | / | /
O=C(CNC(=O)c1ccccc1Cl)Nc1ccc(Br)cc1C(=O)c1ccccc1 | i | 0.06 | / | / | /
CC(=NC(C)c1ccccc1)c1c(O)[nH]c(=O)[nH]c1=O (stereo not drawn) | i | 0.89 | / | / | /
O=C(O)c1cn(Cc2ccccc2)nc1-c1ccccc1 | i | / | / | / | /
O=C(c1cc(F)ccc1F)C1CCCN(Cc2cccc(Cl)c2)C1 (stereo not drawn) | i | / | / | / | /
COc1cc(/C=C/[N+](=O)[O-])ccc1O | -7.1* | -7.1 | -32%* | -30%* | -24%* | KCNQ2 inh confirm=i
CSc1ccc(CN2CCN(C(=O)COc3cccc(C)c3)CC2)cc1 | i | / | / | / | /
Cc1[nH]c2ccc(OC(F)(F)F)cc2c1CCNCc1cccc([N+](=O)[O-])c1 | i | / | / | / | /
O=C(c1n[nH]c(=O)c2ccccc12)N1CCC2(CC1)OCCO2 | i | 0.93 | / | / | /
CCOC(=O)C1(c2ccccc2)CCN(CC(=O)Nc2ccc(C)cc2)CC1 | i | / | / | / | /
O=P(Nc1ccccc1)(Nc1ccccc1)Oc1ccc(Cl)cc1 | -9.7* | -9.7 | i | i | i
CCCCCCCSc1cc(OC)c(CCNC)cc1OC | -7.4* | -7.4 | -31%* | i | i | KCNQ2 inh confirm=i;Kir21 confirm=20%*;HEK293 Tl flux=i
COc1cccc(-n2c(/C=C/c3ccc(O)c(O)c3)nc3ccccc3c2=O)c1 | -6.9* | -6.9 | -28%* | i | i | KCNQ2 inh confirm=i
CCCCCSc1cc(OC)c(CCN(C)C)cc1OC | i | 0.11 | / | / | / | Kir21 confirm=45%*;HEK293 Tl flux=i
COc1ccc(C2SCC(=O)Nc3c2c(C)nn3-c2ccccc2)cc1 (stereo not drawn) | i | 0.6 | / | / | /
Oc1ccc(-[n+]2c(-c3ccccc3)cc(-c3ccccc3)cc2-c2ccccc2)cc1 | -6.9* | -6.9 | -27%* | i | i | Kir21 confirm=44%*;HEK293 Tl flux=74%*
CN(C)c1ccc(-[n+]2c(-c3ccccc3)cc(-c3ccccc3)cc2-c2ccccc2)cc1 | -9.1* | -9.1 | / | / | / | Kir21 confirm=i;HEK293 Tl flux=i
CC1=CC2/C=C(\C)CCC(O)C(O)/C=C/C(=O)C23C(=O)NC(CC(C)C)C3C1C (stereo not drawn) | i | / | / | / | / | Kir21 confirm=64%*;HEK293 Tl flux=i
CCOC(=O)CC1=C(C(=O)OCC)C2(C(=O)Nc3ccccc32)C(C#N)=C(N)O1 (stereo not drawn) | i | / | / | / | /
COc1cc2c(C(=O)N3CCN(C)CC3)c(C)n(C)c2cc1Br | i | / | / | / | /
COc1ccccc1N1CCN(Cc2ccc(SC)cc2)CC1 | i | 0.84 | / | / | /
O=[N+]([O-])c1ccccc1-c1cc(-c2ccccc2)cc(-c2ccccc2)[n+]1Cc1ccccc1Cl | -7.4* | -7.4 | / | / | / | Kir21 confirm=22%*;HEK293 Tl flux=i
Clc1ccc(COC(Cn2ccnc2)c2ccc(Cl)cc2Cl)c(Cl)c1 (stereo not drawn) | -7.3* | -7.3 | -38%* | -42%* | -34%* | KCNQ2 inh confirm=i
CCN(CC)c1ccc(/C=C/[N+](=O)[O-])cc1 | -8.8* | -8.8 | -75%* | -80%* | -76%* | KCNQ2 inh confirm=i
Cc1[nH]c2ccc(OC(F)(F)F)cc2c1CCNCc1ccc(Cl)cc1 | -7.7* | -7.7 | / | / | / | Kir21 confirm=16%*;HEK293 Tl flux=i
SMILES | KCNQ2 block | KCNQ2 enhance | KCNQ2 block conf | KCNQ1 spec | CHO Tl ctr | others
CCOC(=O)c1c(NC(NC(=O)CF)C(Cl)(Cl)Cl)sc2c1CCCC2 (stereo not drawn) | -8.4* | -8.4 | -29%* | i | i | KCNQ2 inh confirm=i
CCC(=NCCCN(C)C)c1c(O)n(-c2ccc(OC)cc2)c(=O)[nH]c1=O | i | / | / | / | /
c1cncc(CNC2CCCC2)c1 | i | 0.88 | / | / | /
COc1ccc(-n2c(/C=C/c3ccc(O)cc3)nc3ccccc3c2=O)cc1 | i | / | / | / | /
Cn1cccc1CNCCc1ccccc1F | i | / | / | / | /
CCCC1(CCC)C(=O)NC(=NCc2ccccc2)NC1=O | -10* | -10 | -36%* | i | i | KCNQ2 inh confirm=+
O=C1CC2OCC=C3CN4CCC56c7cc([N+](=O)[O-])ccc7N1C5C2C3CC46 (stereo not drawn) | i | / | / | / | /
CC(=O)NCC(=O)Nc1ccc(Br)cc1C(=O)c1ccccc1 | i | 3.5 | / | / | /
O=c1c2ccccc2nc(-c2ccc(-c3ccccc3)cc2)n1-c1ccncc1 | i | 0.25 | / | / | /
O=c1[nH]c2ccccc2c(=O)n1-c1ccc(Cl)cc1Cl | i | 1.1 | / | / | /
Cn1c(CN2CCN(C(=O)COc3ccccc3)CC2)nc2cc([N+](=O)[O-])ccc21 | i | / | / | / | /
CCC(=NCCC1=CCCCC1)c1c(O)[nH]c(=O)[nH]c1=O | i | 0.12 | / | / | /
Cc1cccc(-n2c(C)nc3ccc(Cl)cc3c2=O)c1 | i | / | / | / | /
CC12CN3CC(C)(CN(C1)C31CCSCC1)C2=O | i | 0.54 | / | / | /
Cc1cc(OCC(=O)NCc2cccnc2)c2c3c(c(=O)oc2c1)CCCC3 | i | / | / | / | /
CC(C)=CCOc1c2occc2cc2ccc(=O)oc12 | i | 0.02 | / | / | /
O=C(c1cc(C(=O)NCc2ccccc2)c(=O)n(Cc2ccccc2)c1)c1cc(Br)ccc1O | -8.2* | -8.2 | -34%* | -39%* | -32%* | KCNQ2 inh confirm=i
Nc1ccncc1 | i | / | / | / | /
COc1ccc(CNCCc2ccccc2F)c(OC)c1C | i | 0.26 | / | / | /

Screening results from PubChem BioAssay.
